Inconclusive results are not listed. Calls of active or inactive are those of the source. Rule for the calls: active = hit-call score of the fitted dose curve at least 0.9, where 1 is the maximum; inconclusive = response in the unintended direction; inactive = score below 0.9.
Tests used:
[1] = biological target: human Serotonin, 5-Hydroxytryptamine Receptor 3 (5HT3), HTR3A (gene 3359) (UniProt P46098); experiment: NVS_LGIC_h5HT3: NovaScreen (NVS) Ligand-Gated Ion Channel Assay for human Serotonin, 5-Hydroxytryptamine Receptor 3 (5HT3) (AID 2283325)
human Serotonin, 5-Hydroxytryptamine Receptor 3 (5HT3), HTR3A (gene 3359), sequence (P46098 whole entry, looked up): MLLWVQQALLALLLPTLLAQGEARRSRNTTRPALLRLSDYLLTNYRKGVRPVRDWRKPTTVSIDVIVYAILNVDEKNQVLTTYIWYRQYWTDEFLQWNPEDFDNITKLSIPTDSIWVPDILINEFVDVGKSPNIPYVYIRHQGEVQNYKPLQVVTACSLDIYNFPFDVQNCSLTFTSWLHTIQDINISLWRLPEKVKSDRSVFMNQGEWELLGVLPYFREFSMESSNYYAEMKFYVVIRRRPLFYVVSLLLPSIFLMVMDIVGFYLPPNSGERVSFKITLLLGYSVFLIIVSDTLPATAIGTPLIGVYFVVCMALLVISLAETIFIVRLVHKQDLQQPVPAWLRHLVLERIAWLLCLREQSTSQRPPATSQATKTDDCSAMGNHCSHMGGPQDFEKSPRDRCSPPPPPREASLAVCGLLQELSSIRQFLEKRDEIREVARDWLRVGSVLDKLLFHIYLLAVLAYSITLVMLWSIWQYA
Procedure, shortened: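 Radioligand displacement binding to human 5-HT3 from HEK293 membranes, read by filter-based scintillation counting after 1 h. Screen at 25 uM in duplicate; chemicals passing threshold were retested in concentration-response up to 50 uM.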

[2] = biological target: human Constitutive Androstane Receptor (CAR), NR1I3 (gene 9970) (UniProt Q14994); experiment: NVS_NR_hCAR_Agonist: NovaScreen (NVS) Nuclear Receptor Binding Assay for human Constitutive Androstane Receptor Agonism (CAR) (AID 2283328)
human Constitutive Androstane Receptor (CAR), NR1I3 (gene 9970), sequence (Q14994 whole entry, looked up): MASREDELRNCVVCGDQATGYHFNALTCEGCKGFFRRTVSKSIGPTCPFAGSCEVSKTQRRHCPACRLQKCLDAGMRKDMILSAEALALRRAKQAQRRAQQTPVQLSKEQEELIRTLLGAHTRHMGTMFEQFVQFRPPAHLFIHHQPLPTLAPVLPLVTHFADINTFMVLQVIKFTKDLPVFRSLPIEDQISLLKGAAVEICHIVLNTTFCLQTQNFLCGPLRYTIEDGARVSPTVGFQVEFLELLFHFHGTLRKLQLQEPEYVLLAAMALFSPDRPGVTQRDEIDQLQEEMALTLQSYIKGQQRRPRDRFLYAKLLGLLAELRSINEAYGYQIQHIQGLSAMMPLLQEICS
Procedure, shortened: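 Cell-free TR-FRET binding readout with extracted human CAR protein, read 1 h after dosing. Gain of signal fitted against DMSO baseline. Single-concentration duplicates at 25 uM, then concentration-response up to 50 uM for actives.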

[3] = biological target: bovine Gamma-Aminobutyric Acid Type A Receptor BDZ, alpha 1 site (GABARa1), GABRA1 (gene 780973) (UniProt P08219); experiment: NVS_LGIC_bGABARa1: NovaScreen (NVS) Ligand-Gated Ion Channel Assay for bovine Gamma-Aminobutyric Acid Type A Receptor BDZ, alpha 1 site (GABARa1) (AID 2283321)
bovine Gamma-Aminobutyric Acid Type A Receptor BDZ, alpha 1 site (GABARa1), GABRA1 (gene 780973), sequence (P08219 whole entry, looked up): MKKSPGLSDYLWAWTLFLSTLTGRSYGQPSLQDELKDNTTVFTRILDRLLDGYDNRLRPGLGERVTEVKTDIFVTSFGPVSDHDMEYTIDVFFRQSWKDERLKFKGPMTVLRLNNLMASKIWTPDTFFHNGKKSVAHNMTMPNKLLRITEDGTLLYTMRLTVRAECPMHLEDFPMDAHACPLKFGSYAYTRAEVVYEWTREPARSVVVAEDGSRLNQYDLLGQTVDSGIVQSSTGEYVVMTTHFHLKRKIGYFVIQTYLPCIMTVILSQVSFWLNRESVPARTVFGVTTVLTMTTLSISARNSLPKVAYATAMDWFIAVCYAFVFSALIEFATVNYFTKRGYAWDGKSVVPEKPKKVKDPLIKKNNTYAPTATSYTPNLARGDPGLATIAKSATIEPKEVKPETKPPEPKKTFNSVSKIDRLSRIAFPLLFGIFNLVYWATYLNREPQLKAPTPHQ
Procedure, shortened: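 Radioligand competition binding on bovine cortical membranes, 0.75 h, filter-based scintillation counting. Primary single concentration 25 uM in duplicate; actives rerun in concentration-response to 50 uM max. Loss of signal fitted versus DMSO.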

[4] = biological target: rat Glutamate, AMPA Site (AMPA), Gria1 (gene 50592) (UniProt P19490); experiment: NVS_LGIC_rAMPA: NovaScreen (NVS) Ligand-Gated Ion Channel Assay for rat Glutamate, AMPA Site (AMPA) (AID 2283324)
rat Glutamate, AMPA Site (AMPA), Gria1 (gene 50592), sequence (P19490 whole entry, looked up): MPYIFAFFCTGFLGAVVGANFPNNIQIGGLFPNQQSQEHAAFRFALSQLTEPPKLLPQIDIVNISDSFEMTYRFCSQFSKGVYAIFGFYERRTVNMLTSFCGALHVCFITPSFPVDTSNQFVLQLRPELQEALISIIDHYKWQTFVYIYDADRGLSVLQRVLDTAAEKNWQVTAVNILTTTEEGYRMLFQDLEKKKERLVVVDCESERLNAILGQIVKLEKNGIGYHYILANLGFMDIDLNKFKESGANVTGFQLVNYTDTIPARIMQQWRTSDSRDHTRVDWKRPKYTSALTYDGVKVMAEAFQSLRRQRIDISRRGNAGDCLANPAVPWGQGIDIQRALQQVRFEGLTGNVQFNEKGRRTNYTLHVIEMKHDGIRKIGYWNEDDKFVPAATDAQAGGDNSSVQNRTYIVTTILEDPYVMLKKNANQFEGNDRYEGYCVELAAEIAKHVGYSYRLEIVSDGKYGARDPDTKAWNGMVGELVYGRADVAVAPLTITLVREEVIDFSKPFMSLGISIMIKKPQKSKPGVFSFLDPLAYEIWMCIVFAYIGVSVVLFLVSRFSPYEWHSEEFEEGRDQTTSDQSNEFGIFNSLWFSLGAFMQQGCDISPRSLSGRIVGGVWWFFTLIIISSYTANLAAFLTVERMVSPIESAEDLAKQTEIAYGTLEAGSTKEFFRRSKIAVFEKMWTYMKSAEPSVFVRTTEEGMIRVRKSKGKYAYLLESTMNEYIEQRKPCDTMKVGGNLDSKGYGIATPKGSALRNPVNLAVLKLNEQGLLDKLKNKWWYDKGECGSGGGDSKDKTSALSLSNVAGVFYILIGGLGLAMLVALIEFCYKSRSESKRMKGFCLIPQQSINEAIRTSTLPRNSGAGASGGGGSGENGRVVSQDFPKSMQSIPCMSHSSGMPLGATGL
Procedure, shortened: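 Rat forebrain membranes; radioligand binding read 1 h after dosing by filtration and scintillation counting. Duplicate single-point screen at 25 uM, then concentration-response to 50 uM for threshold hits (e.g. 30% inhibition); loss of signal vs DMSO.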

[5] = biological target: rat Glutamate, NMDA Agonist Site (GluNMDA), Grin1 (gene 24408) (UniProt P35439); experiment: NVS_LGIC_rGluNMDA_Agonist: NovaScreen (NVS) Ligand-Gated Ion Channel Assay for rat Glutamate, NMDA Agonist Site (GluNMDA) (AID 2283327)
Procedure, shortened: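 Rat forebrain membranes, radioligand binding in the agonist-site protocol; 1 h after dosing; filter-based scintillation counting. Single-concentration duplicate screen at 25 uM, then concentration-response up to 50 uM for actives; gain-of-signal vs DMSO.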

[6] = biological target: Sodium channel protein type 1 subunit alpha (Rattus norvegicus) (UniProt P04774); experiment: NVS_IC_rNaCh_site2: NovaScreen (NVS) Ion Channel Assay for rat Sodium Channel, Site 2 (NaCh) (AID 2283322);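 note: hit means loss of radioligand binding signal relative to DMSO so AC50 marks displacement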
Procedure, shortened: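 Membranes: rat forebrain. Format: competitive radioligand displacement, filter separation, scintillation readout, 1 h exposure. Primary screen in duplicate at 25 uM; actives retested in concentration series.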

[7] = biological target: Small conductance calcium-activated potassium channel protein 1 (Rattus norvegicus) (UniProt P70606); experiment: NVS_IC_rKCaCh: NovaScreen (NVS) Ion Channel Assay for rat Potassium Channel, Ca2+ Act., VI (KCaCh) (AID 2283336)
Small conductance calcium-activated potassium channel protein 1 (Rattus norvegicus), sequence (P70606 whole entry, looked up): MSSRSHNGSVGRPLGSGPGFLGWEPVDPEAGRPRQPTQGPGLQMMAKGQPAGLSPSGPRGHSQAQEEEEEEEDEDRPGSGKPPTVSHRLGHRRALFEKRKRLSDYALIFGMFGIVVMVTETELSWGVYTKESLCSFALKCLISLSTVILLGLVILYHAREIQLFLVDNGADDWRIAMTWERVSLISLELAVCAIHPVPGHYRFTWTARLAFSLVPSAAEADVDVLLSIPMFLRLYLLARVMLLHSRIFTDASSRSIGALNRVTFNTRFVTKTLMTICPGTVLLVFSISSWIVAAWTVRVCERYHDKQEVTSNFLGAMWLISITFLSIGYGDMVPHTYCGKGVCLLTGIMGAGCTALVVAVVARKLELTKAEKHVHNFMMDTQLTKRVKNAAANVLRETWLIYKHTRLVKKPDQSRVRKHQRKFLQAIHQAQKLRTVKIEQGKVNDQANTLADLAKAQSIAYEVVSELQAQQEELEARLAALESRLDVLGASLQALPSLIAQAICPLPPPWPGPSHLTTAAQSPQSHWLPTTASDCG
Procedure, shortened: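 Radioligand binding to rat forebrain membranes, cell-free, read 1 hour after dosing by filter-based scintillation counting. Compounds first run in duplicate at 25 uM, actives then in concentration series; loss of signal vs DMSO indicates displacement.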

[8] = NVS_IC_rCaBTZCHL: NovaScreen (NVS) Ion Channel Assay for Calcium Channel, Type L, Benzothiazepine Site (CaBTZCHL) (AID 2283337)
Procedure, shortened: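 Radioligand displacement at the benzothiazepine site using rat cortical membranes; bound label measured by filtration and scintillation counting 1.5 h after dosing. Single-point 25 uM in duplicate, then concentration series; DMSO baseline.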

[9] = NVS_IC_rCaDHPRCh_L: NovaScreen (NVS) Ion Channel Assay for rat Calcium Channel, Type L, Dihydropyridine Site (CaDHPRCh_L) (AID 2283320)
Procedure, shortened: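 Radioligand binding to dihydropyridine site on rat cortical membranes, filter-based scintillation counting, 1 h after dosing. Screened in duplicate at 25 uM; actives rerun in concentration-response up to 50 uM. Loss of signal versus DMSO baseline.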

[10] = biological target: rat Oxytocin Receptor (OXT), Oxtr (gene 25342) (UniProt P70536); experiment: NVS_GPCR_rOXT: NovaScreen (NVS) G Protein-Coupled Receptor Assay for rat Oxytocin Receptor (OXT) (AID 2283330)
rat Oxytocin Receptor (OXT), Oxtr (gene 25342), sequence (P70536 whole entry, looked up): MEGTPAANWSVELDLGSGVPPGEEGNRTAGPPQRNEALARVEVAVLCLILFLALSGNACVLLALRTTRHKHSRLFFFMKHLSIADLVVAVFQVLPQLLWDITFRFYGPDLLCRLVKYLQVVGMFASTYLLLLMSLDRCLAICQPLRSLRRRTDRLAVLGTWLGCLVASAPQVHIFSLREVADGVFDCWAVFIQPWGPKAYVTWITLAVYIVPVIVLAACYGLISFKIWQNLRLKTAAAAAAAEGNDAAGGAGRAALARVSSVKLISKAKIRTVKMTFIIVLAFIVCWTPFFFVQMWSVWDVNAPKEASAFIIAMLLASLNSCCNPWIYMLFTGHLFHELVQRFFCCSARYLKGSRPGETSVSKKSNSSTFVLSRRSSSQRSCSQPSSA
Procedure, shortened: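 Radioligand displacement on rat uterine membranes, 1 h incubation, filter-based scintillation counting. Chemicals were screened in duplicate at 25 uM, and those passing threshold were retested in concentration-response up to 50 uM. Loss of binding was fitted versus DMSO.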

[11] = biological target: human Peripheral-type Benzodiazepine Receptor (PBR), TSPO (gene 706) (UniProt P30536); experiment: NVS_MP_hPBR: NovaScreen (NVS) Membrane Protein Assay for human Peripheral-type Benzodiazepine Receptor (PBR) (AID 2283331);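 note: hits reduce radioligand binding relative to DMSO baseline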
human Peripheral-type Benzodiazepine Receptor (PBR), TSPO (gene 706), sequence (P30536 whole entry, looked up): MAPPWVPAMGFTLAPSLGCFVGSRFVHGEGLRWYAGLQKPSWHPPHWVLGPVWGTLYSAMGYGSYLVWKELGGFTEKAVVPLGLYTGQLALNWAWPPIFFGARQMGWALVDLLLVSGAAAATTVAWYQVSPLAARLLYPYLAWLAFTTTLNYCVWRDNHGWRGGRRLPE
Procedure, shortened: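 Radioligand displacement on human colonic cell membranes, 1 h incubation; bound radioactivity by filtration and scintillation counting. Primary screen in duplicate at 25 uM single concentration, actives followed up in concentration series; loss of binding versus DMSO.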

[12] = biological target: bovine Gamma-Aminobutyric Acid Type A Receptor Agonist (GABAR Agonist), GABRA1 (gene 780973) (UniProt P08219); experiment: NVS_LGIC_bGABAR_Agonist: NovaScreen (NVS) Ligand-Gated Ion Channel Assay for bovine Gamma-Aminobutyric Acid Type A Receptor Agonist (GABAR Agonist) (AID 2283338)
bovine Gamma-Aminobutyric Acid Type A Receptor Agonist (GABAR Agonist), GABRA1 (gene 780973), sequence (P08219 whole entry, looked up): as the sequence (P08219 whole entry, looked up) above
Procedure, shortened: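 Radioligand binding to bovine cerebellar membranes in agonist format, read by filter-based scintillation counting after 1 h. Primary screen in duplicate at 25 uM, with actives followed in concentration series. Gain of signal versus DMSO.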

[13] = biological target: rat Peripheral-type Benzodiazepine Receptor (PBR), Tspo (gene 24230) (UniProt P16257); experiment: NVS_MP_rPBR: NovaScreen (NVS) Membrane Protein Assay for rat Peripheral-type Benzodiazepine Receptor (PBR) (AID 2283335)
rat Peripheral-type Benzodiazepine Receptor (PBR), Tspo (gene 24230), sequence (P16257 whole entry, looked up): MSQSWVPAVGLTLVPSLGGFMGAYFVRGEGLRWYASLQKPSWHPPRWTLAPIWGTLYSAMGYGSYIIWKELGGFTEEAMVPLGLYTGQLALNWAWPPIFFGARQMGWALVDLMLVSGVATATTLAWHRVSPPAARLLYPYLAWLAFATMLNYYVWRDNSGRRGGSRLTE
Procedure, shortened: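 Rat kidney membranes; radioligand binding with displacement, filter-based scintillation counting, 1 h incubation. Primary screen in duplicate at 25 uM, actives followed in concentration series; loss of binding vs DMSO.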

[14] = biological target: bovine Gamma-Aminobutyric Acid Type A Receptor BDZ, alpha 5 site (GABARa5), GABRA5 (gene 523515) (UniProt Q08E50); experiment: NVS_LGIC_bGABARa5: NovaScreen (NVS) Ligand-Gated Ion Channel Assay for bovine Gamma-Aminobutyric Acid Type A Receptor BDZ, alpha 5 site (GABARa5) (AID 2283323)
bovine Gamma-Aminobutyric Acid Type A Receptor BDZ, alpha 5 site (GABARa5), GABRA5 (gene 523515), sequence (Q08E50 whole entry, looked up): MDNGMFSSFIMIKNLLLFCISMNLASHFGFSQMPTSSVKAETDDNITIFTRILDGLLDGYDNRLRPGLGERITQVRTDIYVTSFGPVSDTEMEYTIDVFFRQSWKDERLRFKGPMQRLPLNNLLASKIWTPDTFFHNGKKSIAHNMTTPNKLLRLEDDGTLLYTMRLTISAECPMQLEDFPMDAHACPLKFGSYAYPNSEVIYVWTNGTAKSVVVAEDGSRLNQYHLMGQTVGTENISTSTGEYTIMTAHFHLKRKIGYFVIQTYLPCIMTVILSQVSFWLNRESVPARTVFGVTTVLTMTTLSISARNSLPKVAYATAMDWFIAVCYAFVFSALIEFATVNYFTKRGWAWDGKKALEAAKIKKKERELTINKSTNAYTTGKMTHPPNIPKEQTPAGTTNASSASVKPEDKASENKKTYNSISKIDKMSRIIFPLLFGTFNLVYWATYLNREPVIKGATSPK
Procedure, shortened: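 Radioligand competitive displacement binding on bovine hippocampal membranes, read 1 hr after dosing by filter-based scintillation counting. Primary screen at 25 uM in duplicate; actives (e.g. ≥30% inhibition) then run in concentration-response up to 50 uM.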

[15] = biological target: rat Gamma-Aminobutyric Acid Type A Receptor BDZ, alpha 6 site (GABARa6), Gabra6 (gene 29708) (UniProt P30191); experiment: NVS_LGIC_rGABARa6: NovaScreen (NVS) Ligand-Gated Ion Channel Assay for rat Gamma-Aminobutyric Acid Type A Receptor BDZ, alpha 6 site (GABARa6) (AID 2283339)
Procedure, shortened: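 Rat cerebellar membranes; radioligand binding, filtration and scintillation counting, read 1 h after dosing. Single-concentration duplicate screen at 25 uM, then concentration-response up to 50 uM for actives; loss of signal fitted versus DMSO baseline.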

[16] = biological target: rat Gamma-Aminobutyric Acid Type A Receptor, Non-Selective (GABAR-NonSelective), Gabra1 (gene 29705) (UniProt P62813); experiment: NVS_LGIC_rGABAR_NonSelective: NovaScreen (NVS) Ligand-Gated Ion Channel Assay for rat Gamma-Aminobutyric Acid Type A Receptor, Non-Selective (GABAR-NonSelective) (AID 2283326)
Procedure, shortened: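 Radioligand displacement on rat whole-brain extract, 1 h, filter scintillation readout; signal loss fitted versus DMSO. Primary screen in duplicate at 25 uM; hits (e.g. ≥30% inhibition) retested in concentration-response up to 50 uM.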

[17] = biological target: Voltage-gated inwardly rectifying potassium channel KCNH2 (Homo sapiens) (UniProt Q12809); experiment: NVS_IC_hKhERGCh: NovaScreen (NVS) Ion Channel Assay for human Potassium Channel ERG (KhERGCh) (AID 2283333)
Procedure, shortened: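 Cell-free radioligand competition binding on hERG protein extracted from CHO cells, read by filter-based scintillation counting 0.75 h after dosing. Primary screen at 25 uM in duplicate, actives followed in concentration series. Signal loss fitted versus DMSO.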

[18] = biological target: rat Thyrotropin Releasing Hormone Receptor (TRH), Trhr (gene 25570) (UniProt Q01717); experiment: NVS_GPCR_rTRH: NovaScreen (NVS) G Protein-Coupled Receptor Assay for rat Thyrotropin Releasing Hormone Receptor (TRH) (AID 2283329);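 note: hit means lower bound tracer signal versus DMSO baseline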
rat Thyrotropin Releasing Hormone Receptor (TRH), Trhr (gene 25570), sequence (Q01717 whole entry, looked up): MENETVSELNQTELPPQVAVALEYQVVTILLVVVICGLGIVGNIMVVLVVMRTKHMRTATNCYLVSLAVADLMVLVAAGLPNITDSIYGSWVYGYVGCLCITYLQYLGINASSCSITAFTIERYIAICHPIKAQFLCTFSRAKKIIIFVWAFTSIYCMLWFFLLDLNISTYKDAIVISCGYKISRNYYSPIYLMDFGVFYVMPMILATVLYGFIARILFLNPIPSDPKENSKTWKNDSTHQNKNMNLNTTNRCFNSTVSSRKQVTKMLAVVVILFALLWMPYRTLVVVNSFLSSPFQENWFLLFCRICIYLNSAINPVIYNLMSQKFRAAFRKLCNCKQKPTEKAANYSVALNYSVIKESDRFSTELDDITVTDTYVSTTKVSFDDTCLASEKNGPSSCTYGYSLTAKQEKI
Procedure, shortened: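 Rat forebrain membranes; radioligand displacement at TRH receptor by filter-based scintillation counting, read 4 h after dosing. Duplicate single-point screen at 25 uM, actives rerun in concentration series; loss of signal relative to DMSO.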

In the case of `O=C(O)C(F)(F)C(F)(F)C(F)(F)C(F)(F)C(F)(F)F`, the outcome [1] is reported as “inactive” and the outcome [2] is reported as “inactive”.
With `CC(c1ccc(O)cc1)(c1ccc(O)cc1)c1ccc(O)cc1` the outcome [3] was “inactive”, the outcome [4] was “inactive” and the outcome [5] was “inactive”.
In the case of `COc1ccc(O)c(C(C)(C)C)c1`, the AC50 [6] is reported as 38.2 µM (active) and the outcome [7] is reported as “inactive”.
In the case of `Cc1cccc(C)c1N`, the outcome [4] is reported as “inactive”.
In the case of `C[C@]12CCC(=O)C=C1CC[C@@H]1[C@@H]2CC[C@]2(C)C(=O)CC[C@@H]12`, the AC50 [6] is reported as 25 µM (active).
With `CC1=C2C[C@H]3[C@@H](CC=C4C[C@@H](O)CC[C@@]43C)[C@@H]2CC[C@]12O[C@@H]1C[C@H](C)CN[C@H]1[C@H]2C` the AC50 [6] was 0.171 µM (active) and the outcome [8] was “inactive”.
For `CN(C)CCO`, the AC50 [9] was 25 µM (active).
In the case of `CCCCCCCCCC[N+](C)(C)CCCCCCCCCC`, the AC50 [9] is reported as 10.2 µM (active), the AC50 [6] is reported as 1.03 µM (active) and the outcome [1] is reported as “inactive”. The AC50 [10] was 18.6 µM (active), the AC50 [11] was 21.5 µM (active) and the AC50 [8] was 4.34 µM (active). The outcome [12] was “inactive”.
In the case of `CCSC(=O)N(CC)C1CCCCC1`, the outcome [5] is reported as “inactive”, the outcome [11] is reported as “inactive” and the outcome [13] is reported as “inactive”.
For `Clc1ccc(Cl)cc1`, the outcome [1] was “inactive” and the outcome [10] was “inactive”.
In the case of `Clc1ccc(C(c2ccccc2Cl)C(Cl)(Cl)Cl)cc1` (stereo not drawn), the outcome [4] is reported as “inactive”.
In the case of `Cc1cc2c3c(c1)C(c1ccccc1)=N[C@@H](NC(=O)c1ccncc1)C(=O)N3CC2`, the AC50 [3] is reported as 25 µM (active), the AC50 [14] is reported as 1.43 µM (active) and the AC50 [13] is reported as 9.63 µM (active). The outcome [15] was “inactive”.
In the case of `CCCCCCOC(=O)c1ccccc1C(=O)OCCCCCC`, the outcome [16] is reported as “inactive” and the outcome [17] is reported as “inactive”.
In the case of `CC(C)(c1ccccc1)c1ccc(O)cc1`, the AC50 [9] is reported as 25 µM (active), the AC50 [6] is reported as 31.4 µM (active) and the outcome [11] is reported as “inactive”. For the same compound, the outcome [13] was “inactive” and the outcome [7] was “inactive”.
For `CCCCCCCCCc1ccc(O)cc1`, the outcome [1] was “inactive” and the outcome [18] was “inactive”.
